The whole screen tested about 5,500 compounds, of which about 2,000 (36%) were called active. About 18% were inconclusive and are not listed. Rule as the data show it: active = normalized growth mostly below about 0.91 (no sharp cut-off); inconclusive = no clear call, values can overlap the other calls; inactive = mostly above about 0.92. The list shows a part of the results.
Assay: chemical genetic growth profiling, strain panel (AID 1159580);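 also: tested at 20 µM; growth read once vehicle control cultures reached saturation at 30 °C; 1 = growth at the plate median or of vehicle wells; lower values mean less growth of the strain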
Conditions: growth OD

Measured: normalized growth

CC(=O)N[C@@H](CS)C(=O)O
inactive: S. cerevisiae deletion strains, locus YAL013W, strain DEP1, hits give low values 1 | S. cerevisiae deletion strains, locus YAL021C, strain ccr4, hits give low values 1.02 | S. cerevisiae deletion strains, locus YAL026C, strain drs2, hits give low values 1 | S. cerevisiae deletion strains, locus YAL030W, strain snc1, hits give low values 0.995 | S. cerevisiae deletion strains, locus YBL061C, strain skt5, hits give low values 1.01 | S. cerevisiae deletion strains, locus YBR009C, strain hhf1, hits give low values 1 | S. cerevisiae deletion strains, locus YBR021W, strain FUR4, hits give low values 0.989 | S. cerevisiae deletion strains, locus YBR023C, strain chs3, hits give low values 0.994 | S. cerevisiae deletion strains, locus YBR171W, strain sec66, hits give low values 0.991 | S. cerevisiae deletion strains, locus YBR229C, strain ROT2, hits give low values 1.01 | S. cerevisiae deletion strains, locus YBR231C, strain swc5, hits give low values 1.01 | S. cerevisiae deletion strains, locus YBR279W, strain paf1, hits give low values 1.01 | S. cerevisiae deletion strains, locus YCL011C, strain gbp2, hits give low values 0.997 | S. cerevisiae deletion strains, locus YCL016C, strain dcc1, hits give low values 0.998 | S. cerevisiae deletion strains, locus YCL029C, strain bik1, hits give low values 1.03 | S. cerevisiae deletion strains, locus YCL061C, strain MRC1, hits give low values 0.995 | S. cerevisiae deletion strains, locus YCL069W, strain vba3, hits give low values 1.01 | S. cerevisiae deletion strains, locus YCR088W, strain abp1, hits give low values 1 | S. cerevisiae deletion strains, locus YDL005C, strain med2, hits give low values 0.992 | S. cerevisiae deletion strains, locus YDL035C, strain GPR1, hits give low values 1 | S. cerevisiae deletion strains, locus YDL040C, strain nat1, hits give low values 1.01 | S. cerevisiae deletion strains, locus YDL074C, strain BRE1, hits give low values 1.01 | S. cerevisiae deletion strains, locus YDL101C, strain DUN1, hits give low values 1.01 | S. cerevisiae deletion strains, locus YDL134C, strain PPH21, hits give low values 0.997 | S. cerevisiae deletion strains, locus YDL185W, strain tfp1, hits give low values 1.02 | S. cerevisiae deletion strains, locus YDL192W, strain arf1, hits give low values 1.01 | S. cerevisiae deletion strains, locus YDR001C, strain nth1, hits give low values 0.997 | S. cerevisiae deletion strains, locus YDR069C, strain doa4, hits give low values 1.01 | S. cerevisiae deletion strains, locus YDR101C, strain arx1, hits give low values 1.01 | S. cerevisiae deletion strains, locus YDR137W, strain rgp1, hits give low values 1.02 | S. cerevisiae deletion strains, locus YDR159W, strain sac3, hits give low values 1.01 | S. cerevisiae deletion strains, locus YDR162C, strain NBP2, hits give low values 1.02 | S. cerevisiae deletion strains, locus YDR195W, strain ref2 0.985 | S. cerevisiae deletion strains, locus YDR297W, strain sur2, hits give low values 0.99 | S. cerevisiae deletion strains, locus YDR318W, strain mcm21, hits give low values 1.02 | S. cerevisiae deletion strains, locus YDR334W, strain swr1, hits give low values 1 | S. cerevisiae deletion strains, locus YDR335W, strain msn5, hits give low values 1.01 | S. cerevisiae deletion strains, locus YDR388W, hits give low values 1.02 | S. cerevisiae deletion strains, locus YDR392W, strain spt3, hits give low values 1.02 | S. cerevisiae deletion strains, locus YDR502C, strain sam2, hits give low values 1.01 | S. cerevisiae deletion strains, locus YEL003W, strain gim4, hits give low values 1.01 | S. cerevisiae deletion strains, locus YEL037C, strain rad23, hits give low values 1 | S. cerevisiae deletion strains, locus YEL061C, strain CIN8 (second series), hits give low values 0.988 | S. cerevisiae deletion strains, locus YEL061C, strain CIN8, hits give low values 1.01 | S. cerevisiae deletion strains, locus YER015W, strain faa2, hits give low values 1 | S. cerevisiae deletion strains, locus YER016W, strain bim1, hits give low values 0.995 | S. cerevisiae deletion strains, locus YER110C, hits give low values 1.03 | S. cerevisiae deletion strains, locus YER111C, strain swi4, hits give low values 0.989 | S. cerevisiae deletion strains, locus YER155C, strain BEM2 (second series), hits give low values 1.01 | S. cerevisiae deletion strains, locus YER155C, strain BEM2, hits give low values 1.01 | S. cerevisiae deletion strains, locus YER167W, strain BCK2, hits give low values 1.01 | S. cerevisiae deletion strains, locus YFR010W, strain ubp6, hits give low values 0.983 | S. cerevisiae deletion strains, locus YGL078C, strain dbp3, hits give low values 1.01 | S. cerevisiae deletion strains, locus YGL086W, strain mad1, hits give low values 1.01 | S. cerevisiae deletion strains, locus YGL167C, strain pmr1, hits give low values 0.995 | S. cerevisiae deletion strains, locus YGL173C, strain kem1, hits give low values 1 | S. cerevisiae deletion strains, locus YGL227W, strain vid30, hits give low values 1 | S. cerevisiae deletion strains, locus YGL240W, strain doc1, hits give low values 0.964 | S. cerevisiae deletion strains, locus YGL248W, strain PDE1, hits give low values 1.02 | S. cerevisiae deletion strains, locus YGL253W, strain hxk2, hits give low values 1.02 | S. cerevisiae deletion strains, locus YGR135W, strain pre9, hits give low values 1.02 | S. cerevisiae deletion strains, locus YGR252W, strain gcn5, hits give low values 0.999 | S. cerevisiae deletion strains, locus YHR013C, strain ard1, hits give low values 1.02 | S. cerevisiae deletion strains, locus YHR027C, strain rpn1, hits give low values 1.01 | S. cerevisiae deletion strains, locus YHR030C, strain SLT2, hits give low values 1.01 | S. cerevisiae deletion strains, locus YHR079C, strain IRE1 (second series), hits give low values 1.03 | S. cerevisiae deletion strains, locus YHR094C, strain hxt1, hits give low values 1.01 | S. cerevisiae deletion strains, locus YHR129C, strain ARP1, hits give low values 1.01 | S. cerevisiae deletion strains, locus YHR142W, strain chs7, hits give low values 1.02 | S. cerevisiae deletion strains, locus YHR200W, strain rpn10, hits give low values 1.02 | S. cerevisiae deletion strains, locus YIL066C, strain RNR3, hits give low values 1.02 | S. cerevisiae deletion strains, locus YIL073C, strain SPO22, hits give low values 1.07 | S. cerevisiae deletion strains, locus YIL125W, strain kgd1, hits give low values 1.02 | S. cerevisiae deletion strains, locus YIR030C, strain dcg1, hits give low values 1.01 | S. cerevisiae deletion strains, locus YJL092W, strain hpr5, hits give low values 1.02 | S. cerevisiae deletion strains, locus YJL095W, strain BCK1 (second series), hits give low values 1.01 | S. cerevisiae deletion strains, locus YJL095W, strain BCK1, hits give low values 1.01 | S. cerevisiae deletion strains, locus YJL115W, strain asf1, hits give low values 0.991 | S. cerevisiae deletion strains, locus YJL129C, strain trk1, hits give low values 1 | S. cerevisiae deletion strains, locus YJL134W, strain LCB3, hits give low values 1.01 | S. cerevisiae deletion strains, locus YJL154C, strain vps35, hits give low values 1.01 | S. cerevisiae deletion strains, locus YJL164C, strain tpk1, hits give low values 1 | S. cerevisiae deletion strains, locus YJL166W, strain qcr8, hits give low values 0.985 | S. cerevisiae deletion strains, locus YJL168C, strain set2, hits give low values 1.01 | S. cerevisiae deletion strains, locus YJL187C, strain SWE1 (second series), hits give low values 1.03 | S. cerevisiae deletion strains, locus YJR043C, strain POL32, hits give low values 1 | S. cerevisiae deletion strains, locus YKL009W, strain mrt4, hits give low values 1.04 | S. cerevisiae deletion strains, locus YKL068W, hits give low values 1.01 | S. cerevisiae deletion strains, locus YKL085W, strain MDH1 (second series), hits give low values 1 | S. cerevisiae deletion strains, locus YKL085W, strain MDH1, hits give low values 1 | S. cerevisiae deletion strains, locus YKL160W, strain elf1, hits give low values 0.998 | S. cerevisiae deletion strains, locus YKR001C, strain vps1, hits give low values 1.01 | S. cerevisiae deletion strains, locus YKR026C, strain gcn3, hits give low values 0.991 | S. cerevisiae deletion strains, locus YKR091W, strain srl3, hits give low values 1.01 | S. cerevisiae deletion strains, locus YLL001W, strain dnm1, hits give low values 0.994 | S. cerevisiae deletion strains, locus YLL026W, hits give low values 1.01 | S. cerevisiae deletion strains, locus YLL041C, strain sdh2, hits give low values 1.01 | S. cerevisiae deletion strains, locus YLR027C, strain aat2, hits give low values 1.01 | S. cerevisiae deletion strains, locus YLR039C, strain RIC1, hits give low values 1.02 | S. cerevisiae deletion strains, locus YLR058C, strain SHM2, hits give low values 1.02 | S. cerevisiae deletion strains, locus YLR102C, strain apc9, hits give low values 1.02 | S. cerevisiae deletion strains, locus YLR221C, strain rsa3, hits give low values 1 | S. cerevisiae deletion strains, locus YLR258W, strain gsy2, hits give low values 1.01 | S. cerevisiae deletion strains, locus YLR262C, strain YPT6 (second series), hits give low values 1 | S. cerevisiae deletion strains, locus YLR262C, strain YPT6, hits give low values 1.08 | S. cerevisiae deletion strains, locus YLR268W, strain sec22, hits give low values 1.02 | S. cerevisiae deletion strains, locus YLR320W, strain mms22, hits give low values 1.01 | S. cerevisiae deletion strains, locus YLR330W, strain CHS5, hits give low values 1.01 | S. cerevisiae deletion strains, locus YLR342W, strain FKS1 (second series), hits give low values 0.995 | S. cerevisiae deletion strains, locus YLR342W, strain FKS1, hits give low values 1.01 | S. cerevisiae deletion strains, locus YLR357W, strain rsc2, hits give low values 0.989 | S. cerevisiae deletion strains, locus YLR370C, strain arc18, hits give low values 1.01 | S. cerevisiae deletion strains, locus YLR371W, strain rom2, hits give low values 1.03 | S. cerevisiae deletion strains, locus YLR384C, strain iki3, hits give low values 1.01 | S. cerevisiae deletion strains, locus YLR418C, strain cdc73, hits give low values 1.05 | S. cerevisiae deletion strains, locus YML016C, strain PPZ1, hits give low values 1.01 | S. cerevisiae deletion strains, locus YML032C, strain rad52, hits give low values 1.01 | S. cerevisiae deletion strains, locus YML120C, strain ndi1, hits give low values 0.999 | S. cerevisiae deletion strains, locus YML124C, strain tub3, hits give low values 1.04 | S. cerevisiae deletion strains, locus YMR058W, strain fet3, hits give low values 0.998 | S. cerevisiae deletion strains, locus YMR078C, strain ctf18, hits give low values 1.03 | S. cerevisiae deletion strains, locus YMR125W, strain sto1, hits give low values 1.01 | S. cerevisiae deletion strains, locus YMR129W, hits give low values 0.984 | S. cerevisiae deletion strains, locus YMR205C, strain PFK2, hits give low values 0.995 | S. cerevisiae deletion strains, locus YMR223W, strain ubp8, hits give low values 1.02 | S. cerevisiae deletion strains, locus YMR231W, strain pep5, hits give low values 1 | S. cerevisiae deletion strains, locus YMR263W, strain SAP30, hits give low values 1.01 | S. cerevisiae deletion strains, locus YMR307W, strain GAS1, hits give low values 1.04 | S. cerevisiae deletion strains, locus YNL067W, strain RPL9B, hits give low values 1.03 | S. cerevisiae deletion strains, locus YNL071W, strain lat1, hits give low values 1.02 | S. cerevisiae deletion strains, locus YNL128W, strain TEP1, hits give low values 1.03 | S. cerevisiae deletion strains, locus YNL153C, strain GIM3, hits give low values 1.02 | S. cerevisiae deletion strains, locus YNL209W, strain ssb2, hits give low values 1 | S. cerevisiae deletion strains, locus YNL233W, strain BNI4, hits give low values 1.01 | S. cerevisiae deletion strains, locus YNL248C, strain rpa49, hits give low values 1.08 | S. cerevisiae deletion strains, locus YNL250W, strain rad50, hits give low values 1.01 | S. cerevisiae deletion strains, locus YNL271C, strain bni1, hits give low values 1.03 | S. cerevisiae deletion strains, locus YNL298W, strain CLA4, hits give low values 1.02 | S. cerevisiae deletion strains, locus YNL307C, strain MCK1, hits give low values 1.02 | S. cerevisiae deletion strains, locus YNL322C, strain KRE1 (second series), hits give low values 0.999 | S. cerevisiae deletion strains, locus YNR049C, strain mso1, hits give low values 1 | S. cerevisiae deletion strains, locus YNR052C, strain pop2, hits give low values 1.03 | S. cerevisiae deletion strains, locus YOL006C, strain TOP1, hits give low values 0.995 | S. cerevisiae deletion strains, locus YOL012C, strain htz1 0.978 | S. cerevisiae deletion strains, locus YOL147C, strain pex11, hits give low values 1.02 | S. cerevisiae deletion strains, locus YOR001W, strain rrp6, hits give low values 1.02 | S. cerevisiae deletion strains, locus YOR061W, strain CKA2, hits give low values 1.02 | S. cerevisiae deletion strains, locus YOR069W, strain VPS5, hits give low values 1.01 | S. cerevisiae deletion strains, locus YOR070C, strain gyp1, hits give low values 1 | S. cerevisiae deletion strains, locus YOR080W, strain dia2, hits give low values 0.984 | S. cerevisiae deletion strains, locus YOR083W, strain WHI5, hits give low values 1 | S. cerevisiae deletion strains, locus YOR106W, strain vam3, hits give low values 1.02 | S. cerevisiae deletion strains, locus YOR136W, strain idh2, hits give low values 1.03 | S. cerevisiae deletion strains, locus YOR144C, strain elg1, hits give low values 1.03 | S. cerevisiae deletion strains, locus YOR184W, strain ser1, hits give low values 1.01 | S. cerevisiae deletion strains, locus YOR265W, strain rbl2, hits give low values 1 | S. cerevisiae deletion strains, locus YOR270C, strain vph1, hits give low values 1.04 | S. cerevisiae deletion strains, locus YOR290C, strain snf2, hits give low values 0.994 | S. cerevisiae deletion strains, locus YOR316C, strain cot1, hits give low values 1.02 | S. cerevisiae deletion strains, locus YPL051W, strain arl3, hits give low values 1.01 | S. cerevisiae deletion strains, locus YPL078C, strain atp4, hits give low values 0.992 | S. cerevisiae deletion strains, locus YPL106C, strain sse1, hits give low values 0.988 | S. cerevisiae deletion strains, locus YPL240C, strain hsp82, hits give low values 0.999 | S. cerevisiae deletion strains, locus YPR119W, strain clb2, hits give low values 1.02 | S. cerevisiae deletion strains, locus YPR141C, strain kar3, hits give low values 1.03 | S. cerevisiae deletion strains, locus YPR163C, strain tif3, hits give low values 1.03 | S. cerevisiae deletion strains, locus YPR167C, strain met16, hits give low values 1.06 | S. cerevisiae deletion strains, strain wtn01, hits give low values 1.01 | S. cerevisiae strains, strain wild type, hits give low values 1.01

Reference: PubChem BioAssay AID1159580 (chemical genetic matrix, 2015)
